Some targets named below: GLI3; GLA; GLCE; GLIPR2; GPIHBP1; GPR3; GPR89B; GPS1; GRHL3; HBQ1; HDHD2; HHATL; HIST1H4A; HIST2H3A; HS6ST1; IKBKAP; IL7; IMMP2L; ILDR2; INF2; IPO9; ITFG1; JAM3; KCND2; KCNK12; KCNJ4; KCNK6; KCNJ11.
What all share (assay): pooled miR-30 sensor sort-seq; sequence = guide strand
Common to all, as to settings: shRNA

This note sets out measurements from the OligoGym collection.
Note: reference of the scale not given here.

For the sequence TTTGAGTGTAACAATACTGATT, in the assay with GLI3, the sensor-assay potency score (higher = more potent) was -0.904. On to TTGAGAATCGTGACCAAGGAGT, for which the sensor-assay potency score (higher = more potent) with GLI3 was -0.494. As to TTTAGCAGATCTACTCCCCAGT, in the assay with GLA, the sensor-assay potency score (higher = more potent) is -0.498. As to AACTGTCACAGTAACAACCATC, the sensor-assay potency score (higher = more potent) with GLA was -1.1. In the case of TTATTTTGAACATCGGCACTGG, in the assay with GLCE, the sensor-assay potency score (higher = more potent) worked out at 0.23. Take TTCTTCCATACCATGGCCGTGA: the sensor-assay potency score (higher = more potent) with GLIPR2 was -1.01. Sequence TAACATGTGCACATTGTGCTTA registered a sensor-assay potency score (higher = more potent) in the assay with GLCE of 0.792. With TTGACAACATTCCCCGCTGGGA, in the assay with GLIPR2, the sensor-assay potency score (higher = more potent) is -0.899. In the case of TTTAACATCAAAGTGAACTCAA, the sensor-assay potency score (higher = more potent) with GLCE is 0.589. With TCTGATGATAGTATTCTGCTGG, the sensor-assay potency score (higher = more potent) with GLI3 was 0.381. For TTTGGTCATAGAACTGACCAGA, in the assay with GLI3, the sensor-assay potency score (higher = more potent) is -0.608. Regarding TTCCTCTTCCTCCTGCTGTGTC, in the assay with GPIHBP1, the sensor-assay potency score (higher = more potent) is -0.491.

Turning to TAGCTCAGAAATTCAAACGTAA, the sensor-assay potency score (higher = more potent) with GPR3 came to 0.128. The sequence TCAGCTACCATAGACATCTCTT gave a sensor-assay potency score (higher = more potent) with GPR89B of 0.143.

In turn, TACCATAGACATCTCTTGCCCC had a sensor-assay potency score (higher = more potent) in the assay with GPR89B of 0.0271. For the sequence TTGCTGTGTGAGTCCACACGGG, the sensor-assay potency score (higher = more potent) in the assay with GPS1 is -0.414.

With TTCTTCTTGAGCAAATCTGGGT, in the assay with GRHL3, the sensor-assay potency score (higher = more potent) is -0.605. TAGACGCCGACGTTGCTGCCCA: the sensor-assay potency score (higher = more potent) with HBQ1 was -0.72. In the case of AAGTCTCCGGGGTAGTGCCGGG, the sensor-assay potency score (higher = more potent) with HBQ1 is -1.01. For TTTGAAATCAGGTAGTGCCCGA, the sensor-assay potency score (higher = more potent) with HDHD2 was -0.154. Regarding TAACCTTTTAAGAGCTTCCTGT, in the assay with HDHD2, the sensor-assay potency score (higher = more potent) was -0.227.

Regarding TAGCAAACAGCACATGTCCGGA, the sensor-assay potency score (higher = more potent) with HHATL is -0.627. Consider TTGAGCAGGTCAGCTAAGGAGT, for which the sensor-assay potency score (higher = more potent) with HHATL was -0.763.

Take TAGACCACGTCCATGGCAGTGA: the sensor-assay potency score (higher = more potent) with HIST1H4A was -0.363. TCTCCTCGTAGATCAGACCAGA: the sensor-assay potency score (higher = more potent) with HIST1H4A is -0.957. In the case of TAATGGTCACGCGCTTGGCGTG, the sensor-assay potency score (higher = more potent) with HIST2H3A was -1.65. For TCTCGCGTACCAGCCGCTGGAA, in the assay with HIST2H3A, the sensor-assay potency score (higher = more potent) was -1.89. TTGAACGTCCGCTCGAACAGGT: the sensor-assay potency score (higher = more potent) in the assay with HS6ST1 is -0.0201. For TAATTCATTAACATCTACCAGA, the sensor-assay potency score (higher = more potent) with IKBKAP is -0.538. For TTTTCTTCCAAACTCTTTGTTG, the sensor-assay potency score (higher = more potent) with IL7 was -0.54. Regarding TTCAAAAGCACCACATCAGATG, in the assay with IMMP2L, the sensor-assay potency score (higher = more potent) was -0.957. TTCCTTATTAGCATCACAGATA: in the assay with IL7, the sensor-assay potency score (higher = more potent) is -0.731. On to TTTATTTTCTTCCAAACTCTTT, for which the sensor-assay potency score (higher = more potent) in the assay with IL7 is -0.524.

For the sequence TATCTCTTGTAATAGTCTCTTT, the sensor-assay potency score (higher = more potent) in the assay with IL7 is -0.557.

In the assay with IMMP2L, TCTTAATGATCTTCTGTTCTGG came in with a sensor-assay potency score (higher = more potent) of 0.00439.

Take TACAGTAATAGAGTCCGCTGTC: the sensor-assay potency score (higher = more potent) with ILDR2 came to 0.133. In the assay with IL7, TATCACAATCAGATGATGCTAC yielded a sensor-assay potency score (higher = more potent) of 0.423.

Turning to TAATGATCTTCTGTTCTGGGTT, the sensor-assay potency score (higher = more potent) with IMMP2L was -0.0559. Take TTCAATCTCGTGCTTCTCGGGA: the sensor-assay potency score (higher = more potent) with INF2 was -0.3. For TATTATTGCAACTGATACCTTA, the sensor-assay potency score (higher = more potent) with IL7 was -0.0538. Take TAGCTCAAACACCTGCTTCTTC: the sensor-assay potency score (higher = more potent) with INF2 is -0.118. For TAGAGTTGTGCTCACGTGCCAC, in the assay with INF2, the sensor-assay potency score (higher = more potent) was -0.638.

Regarding TCAAAATTCCTCACTTTCCAGT, the sensor-assay potency score (higher = more potent) with IMMP2L is -0.183. In the assay with ILDR2, TAGTACAGGACCTTCATGGAGT returned a sensor-assay potency score (higher = more potent) of 0.283. For TATGGTTCTGACAATATCTCCT, the sensor-assay potency score (higher = more potent) with IMMP2L was 0.439. In the case of TAGGAAACACAAGTCATTCAGT, in the assay with IL7, the sensor-assay potency score (higher = more potent) was determined as 0.00202. Consider TTGTCGGGCACTGTGACCTGAA, for which the sensor-assay potency score (higher = more potent) with ILDR2 was -0.304. In the case of TGAACTTCCACTGCACAACTGC, the sensor-assay potency score (higher = more potent) in the assay with ILDR2 was -0.265.

ATCGATGCTCCTTCTACTCTTG: the sensor-assay potency score (higher = more potent) with IMMP2L is -0.658. For TAGCATCACAGATATGTCTTTT, the sensor-assay potency score (higher = more potent) with IL7 was -0.445. TAGGACTTGAACTTCCACTGCA displayed a sensor-assay potency score (higher = more potent) in the assay with ILDR2 of 0.867. In the case of TTTTGATTAAACCTTGCTGGGC, in the assay with INF2, the sensor-assay potency score (higher = more potent) is -0.764. Consider TTCAAGAGCAATCACTCTCTTA, for which the sensor-assay potency score (higher = more potent) with IMMP2L was -0.135. On to TCTACTCTTGCCACACAGGCGA, for which the sensor-assay potency score (higher = more potent) with IMMP2L was -0.683.

For TGAACAATCGTGATCTCTCTGC, in the assay with ILDR2, the sensor-assay potency score (higher = more potent) is -0.125. Consider TTATATCTGCCTCTCATCCTTC, for which the sensor-assay potency score (higher = more potent) in the assay with ILDR2 is -0.505. Same read-out and setting: the result for TACTACTCGAACAGTCCTCCTG reads 0.188.

AATGATACAATGTCACCACGGT: the sensor-assay potency score (higher = more potent) with IMMP2L is 0.432. In the case of TTCAGCAATGTGCTGATCTTGA, the sensor-assay potency score (higher = more potent) in the assay with INF2 is -0.209.

For TCTGCATCATGAACAATCGTGA, the sensor-assay potency score (higher = more potent) with ILDR2 is -0.116.

Consider TTCTCTTGCTGAGAGATTGGGC, for which the sensor-assay potency score (higher = more potent) with ILDR2 is -0.528. For the sequence TTGATGTATCTTTTCACCCACC, the sensor-assay potency score (higher = more potent) with IMMP2L is -0.733. Regarding TAAATATTTCTCGCACAGCATC, in the assay with IMMP2L, the sensor-assay potency score (higher = more potent) was -1.39. As to TTGTTTGTATTCATCTTCTAGT, the sensor-assay potency score (higher = more potent) in the assay with IL7 was -0.373.

As for TTGTAATAGTCTCTTTAGGAAA, the sensor-assay potency score (higher = more potent) with IL7 was -1.6. On to TTGAAGCTACTACTCGAACAGT, for which the sensor-assay potency score (higher = more potent) in the assay with ILDR2 is -0.815. Turning to TTCAAAGAAGGCTGCATCGATG, in the assay with IMMP2L, the sensor-assay potency score (higher = more potent) is -1.29. In the assay with ILDR2, TAATACAGTAATAGAGTCCGCT had a sensor-assay potency score (higher = more potent) of 0.505. For the sequence TAAAGATTTATTTTCTTCCAAA, the sensor-assay potency score (higher = more potent) in the assay with IL7 was -1.11.

For TTCTAGTAATACAATATGCATT, the sensor-assay potency score (higher = more potent) with IL7 is -1.23. Turning to TTGTCATCTGCATTGATGCCAT, the sensor-assay potency score (higher = more potent) in the assay with IPO9 is -0.517. TAGATCACCATTGAAATCCATA: in the assay with ITFG1, the sensor-assay potency score (higher = more potent) was -0.916. For TAATGTTTGATTTTGTCCCCAG, the sensor-assay potency score (higher = more potent) with ITFG1 was -0.0623. For the sequence TTCCACACTTTCAAATTCCTGT, in the assay with JAM3, the sensor-assay potency score (higher = more potent) was 0.0526. As for TTCATCTTGAATTTTCTTCCAC, the sensor-assay potency score (higher = more potent) with JAM3 came out at 0.166. Consider TTCTGAGGCACAACTCTTCAGT, for which the sensor-assay potency score (higher = more potent) with KCND2 is -0.605.

As for TTGTTCGTCCACAAACTCGTGA, the sensor-assay potency score (higher = more potent) with KCND2 is -0.0668.

Consider TCGTTGAGGTGCGAACGGCGGC, for which the sensor-assay potency score (higher = more potent) in the assay with KCNK12 was -1.1.

Consider TAGTCCACCTTGTAGTGGCTCT, for which the sensor-assay potency score (higher = more potent) with KCNJ4 was -0.556. The same measure, in the same setting: as for TAGGAGATGTTGTCCAGCGGGA, the figure is -0.546.

Take TTGAGGTGCGAACGGCGGCAGC: the sensor-assay potency score (higher = more potent) with KCNK12 is -1.57. On to TAGTCGGTGTGGGAGCTGGCAG, for which, in the assay with KCNK6, the sensor-assay potency score (higher = more potent) was -1.57. With TTGCGTACCACCTGCATGTGGA, the sensor-assay potency score (higher = more potent) in the assay with KCNJ11 was -0.169. As to AGTAAATGCAGCACACGCCGAG, the sensor-assay potency score (higher = more potent) with KCNK12 is -1.04.
